Source: PubChem BioAssay AID1986 (Sanford-Burnham Center for Chemical Genomics, 2009)
About 890 (0.31%) of roughly 290,000 compounds were called active. Cut-off read from the data, not from the text of the source: active = inhibition mostly above about 52% (no sharp cut-off); inactive = mostly below about 76%. What follows is part of a selection rich in actives, with near analogues and random picks from the rest.

Assay: inhibitors of HIV fusion peptide binding, primary screen, biochemical, uHTS, fluorescence dequenching (AID 1986)
Conditions: cell-free peptide binding, 30 min, stronger effect = higher value

| SMILES | inhibition (at 20 µM) | inhibition (measured here: repeat confirmation average inhibition, at 18.6 µM) |
| --- | --- | --- |
| COc1cccc(-c2nc(Cc3ccc(OC)c(OC)c3)no2)c1 | 2.1% (inactive) |  |
| COc1ccc(/C=C2\C(=O)NCC(=O)N2C)cc1 | -3.1% (inactive) |  |
| O=C(O)c1cccc(-n2c(O)c(C=C3N=c4ccccc4=N3)sc2=S)c1 | 32.8% (inactive) |  |
| Cc1ccccc1NC(=O)Cn1c(=O)sc2ccccc21 | -1.5% (inactive) |  |
| COc1ccc(S(=O)(=O)N(CCCN2CCOCC2)Cc2cccc(OC)c2OC)cc1 | -0.2% (inactive) |  |
| O=C(Nc1nnc(-c2cccc(F)c2)s1)Nc1ccccc1F | 0.6% (inactive) |  |
| CCOC(=O)/C(=C\C=C1/Sc2ccccc2N1CC)C(C)=O | 150% (inactive) |  |
| Cc1snc(SCc2cccc(Cl)c2)c1C#N | -1.1% (inactive) |  |
| Clc1ccc(-c2nnc(Sc3nc4ccccc4o3)c3ccccc23)cc1 | -0.2% (inactive) |  |
| COc1cc(/C=N/NC(=O)c2cccc(S(=O)(=O)N3CCOCC3)c2)cc(OC)c1O | -3.4% (inactive) |  |
| CCCCCCCCCC[n+]1cccc(C(=O)N(CC)CC)c1 | 3% (inactive) |  |
| CN1CC=C2C(C#N)=C(N)C(C#N)(C#N)[C@H](c3ccoc3)[C@H]2C1 | 0.3% (inactive) |  |
| CCN(CC)c1ccc(/C=C/c2cc(-c3ccccc3)c3ccccc3n2)cc1 | 96.8% (active) |  |
| Cc1ccc(NC(=O)CSc2nncn2-c2ccccn2)cc1Cl | 1.2% (inactive) |  |
| C=CCN1C=CC(=C/C=C(/C#N)C(=O)OCC)C=C1 | -0.9% (inactive) |  |
| COc1ccc(C2C(C(=O)N3CCN(c4ccccn4)CC3)CCC(=O)N2c2ccc(OC)cc2)cc1 (configuration not stated) | -2.1% (inactive) |  |
| CCOc1cc(/C=C2\C(=O)ON=C2c2ccccc2)cc(Br)c1O | 69.6% (active) | 108% |
| CNC(=O)c1c(C)[nH]c(=S)c(C#N)c1-c1ccco1 | 4.3% (inactive) |  |
| Nc1c(C(=O)NCC2CCCO2)sc2nc3c(c(-c4ccco4)c12)CC/C3=C\c1ccco1 (configuration not stated) | 64.6% (active) |  |
| Cc1cccc(CN2CCN(c3nc4nonc4nc3NC3CC3)CC2)c1 | 6.4% (inactive) |  |
| COc1ccc2cc(CN(CC3CCCO3)S(=O)(=O)c3ccccc3)c(=O)[nH]c2c1 (configuration not stated) | 1.4% (inactive) |  |
| CCCc1ccc2oc(C(=O)NCCN3CCCC(O)C3)c(C)c2c1 (configuration not stated) | 0.9% (inactive) |  |
| Cc1sc2nc3c(SC(C)C(=O)O)cc(C(=O)c4ccccc4O)cn3c(=O)c2c1C (configuration not stated) | 20.4% (inactive) |  |
| Cc1ccc(C)c(NC(=O)CSc2nnc(C3CCCCC3)o2)c1 | -1.1% (inactive) |  |
| N#C/C(=C/c1ccc(-c2ccccc2)o1)c1nc(-c2cccs2)cs1 | 62.6% (active) |  |
| CS(=O)(=O)N(CC(=O)Nc1ccccc1C(=O)N1CCCC1)c1ccccc1Br | -0.2% (inactive) |  |
